Sampled rows, rich in hits. Any-hit rate of the full collection: about 1.4%.
NS1 function inh – qHTS Assay for Inhibitors of Influenza NS1 Protein Function. Potency, µM (series often up to 46.1 µM), for inactives: at the top dose activity, positive = more growth. hit rate 0.4% among 270,000. AID 2326, 2010; calls by dose curve; further: potency means the concentration at half of the fitted maximal effect; actives are rising curves; nearly all actives have a fitted effect of over 50% in size
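A cell-based growth assay was used: compounds that relieve NS1-induced slow growth of budding yeast raise OD600. Assay medium was yeast nitrogen base with ammonium sulphate and -URA supplement, pH 6.0, with 2% galactose.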
SARS PLP yeast – qHTS of Yeast-based Assay for SARS-CoV PLP; Potency, µM (series often up to 32.9 µM), inactives show at the top dose activity, positive = growth rescue, actives largely listed as activators; hit rate 0.19% among 330,000; AID 485353, 2010; S. cerevisiae expressing SARS-CoV PLpro, growth rescue; calls by dose curve; further: potency means the concentration at half of the fitted maximal effect; 0% is about no effect; nearly all actives have a fitted effect of over 55% in size
AmpC inh detg – qHTS Inhibitors of AmpC Beta-Lactamase (assay with detergent); P00811; AmpC hydrolysis of nitrocefin, absorbance 480 nm, 0.01% Triton; Potency, µM (series often up to 114 µM), without a hit: top-dose activity change, negative = inhibition, hits mostly inhibitors; hit rate 0.041% among 370,000; AID 485294, 2010;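 further: potency means the concentration at half of the fitted maximal effect; 0% = no-compound wells and -100% = no-enzyme wells; nearly all actives have a fitted effect of over 25% in size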
Target sequence (P00811 whole entry, looked up): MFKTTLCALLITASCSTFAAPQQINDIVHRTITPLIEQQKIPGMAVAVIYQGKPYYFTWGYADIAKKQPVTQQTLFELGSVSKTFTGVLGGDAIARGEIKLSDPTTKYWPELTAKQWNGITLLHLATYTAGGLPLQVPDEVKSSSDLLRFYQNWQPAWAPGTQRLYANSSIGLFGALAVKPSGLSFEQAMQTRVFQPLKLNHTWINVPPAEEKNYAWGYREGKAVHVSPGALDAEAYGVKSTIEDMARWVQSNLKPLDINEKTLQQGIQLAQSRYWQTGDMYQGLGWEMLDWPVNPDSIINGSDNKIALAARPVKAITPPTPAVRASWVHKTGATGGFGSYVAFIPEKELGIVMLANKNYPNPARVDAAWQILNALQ
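20 mM phosphate pH 7.0 + 0.01% (detergent screen) or 0.0001% Triton X-100; 5.3 nM AmpC reagent; cpd preinc 15 min RT; nitrocefin (800 uM stock) to start; A480 q20 s × 4 min; Activity was normalised to no-enzyme and no-compound control wells.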
Giardia FBPA inh – qHTS Assay for Inhibitors of Fructose-1,6-bisphosphate Aldolase from Giardia Lamblia | hit rate 0.71% among 290,000 | A8B2U2 | Potency, µM (top dose mostly 59.6 µM), for the others: at the highest dose activity, negative = inhibition, hits mostly inhibitors | purified Giardia FBPA; further: potency means the concentration at half of the fitted maximal effect; on the % scale 0 is the no-effect control and ±100 the full control effect; nearly all actives have a fitted effect of over 55% in size
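Giardia FBPA (40 nM reagent) was preincubated 10 min at RT with compound (up to 57.5 uM final), then substrate plus GAPDH/TPI/NAD/arsenate coupling system with diaphorase/resazurin was added; resorufin fluorescence (525/598 nm) was read after 20 min.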
AmpC no deterg – qHTS Inhibitors of AmpC Beta-Lactamase (assay without detergent); P00811; AmpC nitrocefin hydrolysis, absorbance 480 nm, 0.0001% Triton; Potency, µM (series often up to 57.1 µM), inactives show top-dose activity change, negative = inhibition, usual class: inhibitors; hit rate 0.52% among 330,000; AID 485341, 2010;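 further: potency means the concentration at half of the fitted maximal effect; plate controls were no compound for no effect and no enzyme for full effect; nearly all actives have a fitted effect of over 20% in size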
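AmpC (5.3 nM in the dispensed reagent) in 20 mM phosphate pH 7.0 with 0.01% (detergent screen) or 0.0001% Triton X-100 was preincubated with compounds for 15 min at room temperature. Nitrocefin was then added from an 800 uM solution, and hydrolysis was followed at 480 nm.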
Flu NS1 inh – Assay for Inhibitors of Influenza NS1 Protein Function: Hit Validation; shares compounds with NS1 function inh; influenza NS1 function cell assay, 15-point titration; activity change, negative = inhibition, % at 32.9 µM; 1,400 tested, under 10 active; AID 492980, 2010; calls by dose curve; further: 0% is about no effect
PR8 titer – Assay for Inhibitors of Influenza NS1 Protein Function: Influenza virus replication assay in MDCK cells infected with virus A/PR/8/34; shares compounds with NS1 function inh; MDCK infected influenza A/PR/8/34, virus titer TCID50; hits give low values; virus titer (log TCID50), log10 TCID50 at 5 µM; hit rate 30% among 95; AID 504647, 2011; call rule not given here
Starred values were filed as active, the others as inactive; u = inconclusive; x = no result shown. Unless noted, the call rests on the fitted dose curve; in most records, active means well fitted curve in the direction sought with a large enough effect; inconclusive means small, poorly fitted or top-dose-only effect, or another doubt; inactive means no such curve, though single readings can be large; an effect the other way counts as inactive or inconclusive.

SMILES	NS1 function inh	SARS PLP yeast	AmpC inh detg	Giardia FBPA inh	AmpC no deterg	Flu NS1 inh	others
COc1ccc(CN2CCN(S(=O)(=O)c3ccc(NC(C)=O)cc3)CC2)cc1OC	2%	4%	-4%	-29%	79%	x
COc1ccc(CN2CCN(C(=O)CCC(=O)Nc3nnc(CC(C)C)s3)CC2)cc1F	2.2µM*	15%	-8%	12%	165%	u
CN(C)S(=O)(=O)c1ccc(C(=O)NCCSc2ccc(Br)cc2)cc1	9%	2%	1%	3%	-37%	x
O=c1[nH]c(C2CCCN(S(=O)(=O)c3ccccc3)C2)nc2c1nnn2Cc1ccccc1Br (stereo not given)	7.1µM*	u	u	-7%	1%	u
CC(N=Cc1c(O)[nH]c(=O)[nH]c1=O)c1ccccc1 (stereo not given)	10µM*	-7%	0%	7%	3%	0
O=C(Nc1cc(C(F)(F)F)ccc1N1CCOCC1)c1ccc(F)cc1	-8%	3%	u	-9%	-11%	x
CCOc1cc(C(c2c(C)[nH][nH]c2=O)c2c(C)[nH][nH]c2=O)cc([N+](=O)[O-])c1O	4%	11%	-5%	-22%	-10%	x
O=C(Nc1ccc(Oc2ccc(NC(=O)c3ccco3)c(NC(=O)c3ccco3)c2)cc1)c1ccco1	8.9µM*	-2%	0%	-1%	-4%	12	PR8 titer=7.7
Cc1ccc(NC(=O)CCC(=O)N/N=C/c2coc3ccccc3c2=O)cc1	5.6µM*	-1%	-6%	0%	-9%	-18
COc1ccc(S(=O)(=O)Nc2cc(C(=O)NC3CCCCCC3)ccc2N2CCOCC2)cc1	10µM*	14%	-13%	-1%	120%	1
NC(=O)Nn1c(CCC(=O)O)ccc1-c1ccc(F)cc1	u	u	1%	-7%	-16%	9
Oc1ccc(Br)cc1/C=N/Nc1ncc(-c2ccccc2)cn1	4%	-2%	1%	3%	-36%	x
COc1ccc(-c2cc(C(=O)Nc3nc4c(C)cccc4s3)c3ccccc3n2)cc1OC	11µM*	-3%	u	x	-36%	9
O=C(Cn1c(=O)n(Cc2ccccc2)c(=O)c2ccccc21)NCc1ccco1	5%	-2%	-12%	1%	-38%	x
CC(=O)Nc1ccc(NC(=O)C(Cc2ccccc2)NC(=O)C2CCCCC2)cc1 (stereo not given)	10%	3%	-6%	-1%	-9%	x
CC1(C)SC(=S)N(/N=C/c2ccccc2O)C1N(O)C(=O)Nc1ccccc1 (stereo not given)	-4%	3%	1%	-10%	-55%	x
CN(C)c1ccc(NC(=O)CSCc2nc3c(nnn3Cc3ccc(F)cc3)c(=O)[nH]2)cc1	6.3µM*	5%	-2%	u	-22%	-5	PR8 titer=7.7
O=C1NC(=S)S/C1=C/c1ccc(N2CCOCC2)o1	7.9µM*	-8%	11%	u	-49%	2
CCCCCCCCCCCCCC(=O)O[C@H](CC(=O)O)C[N+](C)(C)C	x	x	x	5%	x	x
COc1ccc(N2CCN(C(=O)CCS(=O)(=O)c3cc4c(cc3Cl)NC(=O)CO4)CC2)cc1	x	x	-3%	x	x	x
COc1ccccc1C(=O)Nc1ccc(NC(=O)c2cccs2)cc1	x	x	17%	x	x	x
COc1ccc(CCNC(=O)c2ccc3c(c2)N(Cc2ccc(C)cc2)CCS3)cc1OC	7.9µM*	-4%	1%	x	8%	0
CCCCOc1c(Br)cc(/C=C2\N=C(C)OC2=O)cc1OCC	3.5µM*	9%	9%	14%	12%	-2
Nc1ccc(-c2nc3cc(N)ccc3n2CCO)cc1	7.9µM*	1%	-4%	u	-13%	2
CSc1cccc(NC(=O)c2nnn(CC(=O)Nc3cc(C)cc(C)c3)c2N)c1	10%	-1%	-1%	-9%	-32%	x

Screens: PubChem BioAssay, National Center for Advancing Translational Sciences (NCATS)
